# Assay outcomes from PubChem BioAssay.
# LGR2 inh – inhibitors of bursicon-induced LGR2 CRE-luciferase signal, primary screen, cell-based, HEK293, CRE-luciferase reporter, bursicon stimulation; Drosophila bursicon receptor LGR2 (rickets); bursicon-stimulated, 4 h; inhibition, % at 9.99 µM; 380,000 tested, 0.35% active;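 active = drop in luminescence signal, shown as inhibition above about 50% in the replicate tests, limit read from the data, passing the limit was not always enough; inconclusive = probably only some replicates passing the limit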;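 note: agonist challenge used bursicon conditioned medium at about half maximal strength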
# TROY NFkB inh – inhibitors of TROY-driven NF-kB signaling, primary screen, Q293 LMP1-TROYcd cells, NF-kB luciferase, uHTS | inhibition, % at 10 µM | Q293 LMP1-TROYcd NF-kB luciferase reporter, 4 h | 360,000 tested, 0.98% active;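 active = compounds whose plate-normalised and pattern-corrected inhibition of the luciferase reporter signal at the single screening dose is 50% or more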
# EBV LMP1 NFkB – EBV LMP1-driven NF-kappaB luciferase reporter inhibitors, primary screen, cell-based, luminescence, single point; 350,000 tested, 0.69% active; LMP1-induced NF-kappaB luciferase reporter cells; inhibition, % at 12.5 µM; in the data active = inhibition above about 41%; inconclusive = no clear call, values can overlap the other calls;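 note: 0% = neutral control wells and 100% = reference inhibitor control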
# TWEAK Fn14 block – inhibitors of TWEAK-Fn14 signaling, primary screen, luciferase reporter cells, uHTS | TWEAK-stimulated Fn14 reporter cells, luciferase luminescence, 8 h | inhibition, % at 10 µM | 360,000 tested, 2% active; in the data active = inhibition above about 50%
# PAX8 inh HTS – inhibitors of PAX8-driven TPO luciferase reporter, primary screen, RMG-I cells, single concentration. 360,000 tested, 1.2% active. SteadyGlo, 24 h. inhibition, % at 12.6 µM;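 active = mean replicate inhibition at least 60% with every replicate also reaching 60%; inconclusive = only one of the two criteria is met; inactive = mean below 60% and not all replicates reaching 60%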;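 note: luciferase light reporting Pax8 driven TPO promoter activity; plate controls were median of neutral control wells for no effect and mitoxantrone controls for full effect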
# EWS-Fli inh – EWS/Fli-driven NR0B1 reporter inhibitors, primary screen, A673 cells, NR0B1 luciferase, luminescence, MLPCN library | viability-normalised | inhibition, % at 12.6 µM | 350,000 tested, 0.67% active | AID 651661, 2012;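 active = mean inhibition of at least 50% after viability correction, with every replicate also passing that limit; inconclusive = mean reaches 50% but only one of two replicates passes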;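 note: firefly luciferase signal divided by Alamar Blue viability fluorescence both relative to DMSO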
# * = called active by the depositor; ? = inconclusive; . = no result given; ! = not confirmed by another sample. Shown are actives, neighbours in structure and some others; about 3.2% of the full set was active somewhere.
SMILES,LGR2 inh,TROY NFkB inh,EBV LMP1 NFkB,TWEAK Fn14 block,PAX8 inh HTS,EWS-Fli inh
Cc1ccc(NC(=O)C2CCN(S(=O)(=O)c3cc([N+](=O)[O-])ccc3Cl)CC2)nc1,30.3,11.9,37.6,24.9,42.9,16.5
CN(C)CCCNC(=O)[C@@H]1[C@@H](CO)[C@@H]2Cn3c(ccc(-c4cccc(F)c4)c3=O)[C@H]1N2,-10.4,.,.,.,7.3,-4.7
Cc1cccnc1NC(=O)c1cc2ccccc2oc1=O,-28.3,-3.4,-22.1,79.8*,-141.5,-44.3
CC(C)C(=O)Nc1ccc2c(c1)C(=O)N(C)[C@@H]1CC[C@H](CC(=O)N[C@H](C)c3ccccc3)O[C@@H]1CO2,-9.3,.,.,.,26.1,1.6
O=C(Oc1ccc2ccccc2c1)c1ccco1,.,-4.5,0.6,-8.1,8.3,.
Cc1cc(C)nc(S/C=C/C(=O)c2ccccc2F)n1,.,70.2*,-42.9,93.2*,8.3,17.0
CCCCC1(CO)C(=O)N(c2ccccc2)N(c2ccccc2)C1=O,5.3,-10.2,-5.2,2.7,1.5,-0.4
COc1ccc(NC(=O)N(C)C[C@@H]2Oc3ccc(NS(C)(=O)=O)cc3CC(=O)N([C@@H](C)CO)C[C@@H]2C)cc1,3.2,.,.,.,-25.6,-1.6
O=C(C[C@H]1CC[C@H]2[C@@H](COC[C@H](O)CN2Cc2nccs2)O1)NCc1ccc(-c2ccccc2)cc1,-19.1,.,.,.,23.2,20.6
C/C=C/c1ccc([C@@H]2[C@@H](CN(C)C(=O)CC)N(C(=O)C3CC3)[C@H]2CO)cc1,-9.6,.,.,.,-7.2,-2.2
CO[C@@H](CN(C)CC1CCOCC1)[C@H](C)CN(C(=O)Nc1ccc(F)cc1)[C@@H](C)CO,-11.0,.,.,.,.,-2.8
N#CC1=C(N)N2C(=C(C#N)C1c1ccc(Br)cc1)Nc1ccccc12 (stereo not given),48.9,.,.,.,97.7*,19.5
O=C(N/N=C/c1cccs1)c1cncc(Br)c1,-7.0,-2.1,5.8,0.5,-6.7,-4.5
FC(F)(Cl)c1nnc2ccc(Cl)nn12,10.9,-5.8,6.7,19.7,74.1*,-7.8
O=C(Nc1ccc2c(c1)OCO2)c1cnn2c(C(F)(F)F)cc(-c3ccco3)nc12,.,-8.9,3.0,9.9,.,.
Cc1ccccc1CSc1nc(C(C)(C)C)cc(=O)[nH]1,-23.4,64.7*,-10.6,1.7,15.9,10.2
CCCCCCN(C(=O)CCCN1C(=O)NC(c2ccc(-c3ccccc3)cc2)C(C(=O)OCc2ccccc2)=C1C)C(C)C(=O)NCCCC (stereo not given),-8.6,2.6,5.4,3.6,98.6*,-0.5
Cc1ccc2nc(NC(=O)C3CCN(S(=O)(=O)c4cccc5nsnc45)CC3)sc2c1,26.8,42.3,14.5,92.2*,19.9,.
CCOc1ccc(C(C(=O)NCC2CCCO2)N(C(=O)c2snc(C(N)=O)c2N)c2ccccc2F)cc1 (stereo not given),1.9,15.1,-3.4,57.1*,28.9,7.9
CCOC(=O)c1c(NC(=O)COc2cccc3c2CCN(C)C3=O)sc2c1CCC2,5.1,39.0,13.2,73.5*,-15.0,-0.7
COc1cc2c(CCNC(C)=O)c[nH]c2cc1Cl,.,8.4,74.2*,-0.7,-22.7,-5.6
CCOc1ccc2nc(NC(=O)c3ccoc3C)sc2c1,.,31.6,4.9,63.2*,.,.
COc1ccc(Nc2ncc(C(=O)O)c3ccccc23)cc1,.,-25.6,-6.1,-11.7,.,.
COc1ccc(C#Cc2ccc([C@@H]3[C@H](CO)N4CCCCN(C(=O)Nc5ccc(F)cc5)C[C@@H]34)cc2)cc1,-9.8,.,.,.,107.2*,.
O=C(Nc1ccc(OC(F)F)cc1)Nc1cccc(C(F)(F)F)c1,.,46.4,29.0,58.6*,.,.
SMILES,LGR2 inh,TROY NFkB inh,EBV LMP1 NFkB,TWEAK Fn14 block,PAX8 inh HTS,EWS-Fli inh
Cc1cccnc1NC(=O)Nc1cccc2ccccc12,.,65.8*,1.6,55.7*,.,.
Cc1ccc(-c2csc3ncnc(Sc4nnc(CN5CCCCCC5=O)o4)c23)cc1,.,34.7,42.4*,84.8*,110.7*,.
C[C@H](CO)N1C[C@H](C)[C@H](CN(C)CC2CC2)OCCCC[C@H](C)Oc2ccc(NC(=O)Nc3cccc4ccccc34)cc2C1=O,8.9,.,.,.,0.0,7.3
O=C(c1cccnc1)N1C[C@@H]2[C@H](c3ccccc31)[C@H](CO)N2C(=O)Nc1cccc(F)c1,12.5,.,.,.,2.8,-6.7
CC(=O)NC[C@@H]1[C@H](c2ccc(-c3cccc(F)c3)cc2)[C@@H](CO)N1C(C)=O,-9.1,.,.,.,5.9,-7.7
CCOC(=O)N1CCN(S(=O)(=O)/C=C/c2ccccc2)CC1,.,-1.3,8.9,-24.3,-3.4,.
O=[N+]([O-])c1ccc(-c2nc(Nc3cccc(O)c3)c3ccccc3n2)cc1,-3.9,82.3*,-15.8,80.4*,-6.5,11.2
COc1ccc(NC(=O)Nc2ccc3c(c2)C(=O)N([C@@H](C)CO)C[C@@H](C)[C@@H](CN(C)C(=O)Cc2ccccc2)OCCCC[C@@H](C)O3)cc1,12.1,.,.,.,33.9,2.8
CC(C)CC#Cc1cnc2c(c1)C(=O)N([C@H](C)CO)C[C@H](C)[C@@H](CN(C)S(=O)(=O)c1cn(C)cn1)O2,0.4,.,.,.,4.5,20.2
O=C(Nc1ccccc1)N1C[C@@H]2[C@H](c3ccccc31)[C@H](CO)N2C(=O)c1ccncc1,-13.1,.,.,.,-62.3,-28.0
O=[N+]([O-])c1cc(-c2ccccc2)cc([N+](=O)[O-])c1O,1.3,23.9,-1.5,11.3,.,-1.1
O=c1cc2c(=O)oc3cc(O)c(O)oc3c2c(O)c1O,-2.7,7.2,9.4,83.0*,-6.1,-6.7
CC1=C(C(=O)N2CCC=CC2=O)Cc2ccccc21,.,.,.,.,95.4*,12.1
O=c1oc2ccc3ccccc3c2cc1-c1nnc(-c2ccccc2)o1,.,-34.0,-4.6,-11.2,.,.
Cc1ccc(S(=O)(=O)N(C)C[C@@H]2OCc3ccccc3-c3c(n(C)c4ccccc34)C(=O)N([C@H](C)CO)C[C@@H]2C)cc1,32.1,24.6,-1.5,25.3,71.3*!,7.7
CCOC(=O)c1cc2c(c(-c3cccc(-c4cccc(F)c4)c3)n1)[C@H](CCO)N(S(=O)C(C)(C)C)C2 (stereo not given in full),0.6,.,.,.,5.9,11.9
CCC(=O)Nc1ccc2c(c1)C(=O)N(C)C[C@@H](OC)[C@H](C)CN(C(=O)CC1CC1)[C@@H](C)CO2,-5.1,.,.,.,.,-4.4
Cc1cc2oc(=O)cc(Cn3ncc(Cl)c(Cl)c3=O)c2cc1Cl,.,82.6*,-32.4,79.8*,.,.
COc1ccc(N2CCN(C(=O)c3ccc(COc4ccc([N+](=O)[O-])cc4)o3)CC2)cc1,-1.0,26.8,-14.4,50.6*,18.9,.
